Drawing on PubChem BioAssay AID778 (Sanford-Burnham Center for Chemical Genomics, 2007), this text covers inhibition for 97 molecules.

Screen size: about 96,000 compounds; about 20,000 (21%) were called active.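 Rule for the calls: active = CYP2C19 inhibition above a set limit at 5 µM in the primary screen (cut at about 50% in these data); inactive = the rest.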 A selection follows.

In general, inhibition refers to the drop in the measured response relative to a control, in per cent.

This assay deals with Cytochrome P450 2C19 (Homo sapiens) (UniProt P33261). The assay can be described thus: blockers of cytochrome P450 2C19 activity – biochemical, luminescence, ADME assay, primary screen (AID 778).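 Note: plate controls were negative control wells for no effect and 2.5 mM tranylcypromine positive control for full effect.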 The conditions noted are these: CYP2C19 Supersomes, luciferin-H EGE luminescence, 30 min; at 5 µM; stronger effect = higher value.
Cytochrome P450 2C19 (Homo sapiens), sequence (P33261 whole entry, looked up): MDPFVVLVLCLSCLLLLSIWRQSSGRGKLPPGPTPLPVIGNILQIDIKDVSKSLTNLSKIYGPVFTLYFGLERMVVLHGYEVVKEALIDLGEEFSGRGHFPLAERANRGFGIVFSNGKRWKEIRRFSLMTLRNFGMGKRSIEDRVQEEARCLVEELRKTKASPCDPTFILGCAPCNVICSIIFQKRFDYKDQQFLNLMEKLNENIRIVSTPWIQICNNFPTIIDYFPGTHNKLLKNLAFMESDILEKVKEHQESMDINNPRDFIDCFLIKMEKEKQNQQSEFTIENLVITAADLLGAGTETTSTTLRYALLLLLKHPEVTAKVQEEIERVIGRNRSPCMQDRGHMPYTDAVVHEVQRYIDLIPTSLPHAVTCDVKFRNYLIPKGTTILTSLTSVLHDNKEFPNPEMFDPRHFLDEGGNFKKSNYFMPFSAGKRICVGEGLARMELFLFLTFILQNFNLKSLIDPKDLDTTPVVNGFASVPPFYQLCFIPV
As to `COc1ccc(NC2CC(=O)N(C)C2=O)cc1` (configuration not stated), the inhibition is -10.3% (inactive).

Take `O=C(CN1CCN(CC(=O)Nc2ccc3c(c2)OCO3)CC1)Nc1ccc(F)cc1`: the inhibition is 16.8% (inactive).

With `O=C1CCCC2=C1C(c1cccs1)n1nc(SCc3ccccc3)nc1N2` (configuration not stated), the inhibition was -10.3% (inactive).

Regarding `Cc1ccc(Cn2ccc(NC(=O)C3C4CCC(C4)C3C(=O)O)n2)cc1` (configuration not stated), the inhibition was 15% (inactive).

Consider `Cc1cccc(NC(=O)/C(=C\c2ccco2)NC(=O)c2ccccc2)c1`, for which the inhibition was 13.6% (inactive).

Regarding `O=C(Nc1nnc(CCOCCOCCc2nnc(NC(=O)c3ccco3)s2)s1)c1ccco1`, the inhibition is 0.8% (inactive).

Turning to `C=CCCC(=O)Nc1nc(C)c(-c2csc(Nc3ccc(Cl)cc3)n2)s1`, the inhibition is 56.4% (active).

Consider `Cc1ccccc1CN1CCN(C(=O)c2cccc(F)c2)CC1`, for which the inhibition was 98.4% (active).

On to `C=CCC(NCc1ccco1)c1ccc(OC)cc1` (configuration not stated), for which the inhibition is -0.2% (inactive).

Consider `CC(C)(CNC(=O)c1cc(=O)[nH]c2ccccc12)N1CCOCC1`, for which the inhibition was 4.2% (inactive).

In the case of `FC(F)(F)c1cccc(NC(=S)Nc2cccc(Cl)c2)c1`, the inhibition was 74.9% (active).

Consider `O/N=C(\c1ccc2c(c1)OCCO2)C1CCCCC1`, for which the inhibition is 49.8% (inactive).

Turning to `O=S(=O)(NCc1ccccc1Cl)c1cnc[nH]1`, the inhibition was 22.3% (inactive).

In the case of `O=C1CCCc2c1nc(-c1cccc(Cl)c1)n2O`, the inhibition is -3.8% (inactive).

With `CCOC(=O)c1cnc(-n2nc(C)cc2C)nc1-n1nc(C)cc1C`, the inhibition is 5.2% (inactive).

In the case of `CN(C)c1nc2n(c(=O)n1)CCO2`, the inhibition is -6% (inactive).

As to `O=C(c1ccc(Cl)cc1)c1cnc(Nc2ccccc2)s1`, the inhibition was -10.7% (inactive).

As for `O=C(Nc1nnc(C2CC2)s1)c1ccccn1`, the inhibition was 20.4% (inactive).

Turning to `Cc1cccn2c(=O)c(/C=C(\C#N)S(=O)(=O)c3ccc(Cl)cc3)c(N3CCC(C(N)=O)CC3)nc12`, the inhibition was 86.2% (active).

Turning to `Cc1ccc2c(c1)-c1c(ssc1=S)C(C)(C)N2C(=O)CN1C(=O)c2ccccc2C1=O`, the inhibition is 25.1% (inactive).

As for `CCCC1CC(C)(C(=O)Cn2[nH]c(=O)ccc2=O)OC1=O` (configuration not stated), the inhibition was 0.3% (inactive).

On to `Cc1cc(-c2cccs2)nc(-n2cccc2)n1`, for which the inhibition is 4.9% (inactive).

`Cc1ccc(N2C(=O)c3ccccc3C2(O)c2ncc[nH]2)cc1` (configuration not stated): the inhibition was 5.2% (inactive).

Turning to `O=C(Cc1ccccc1)n1nc(-c2ccccc2)nc1NCc1ccco1`, the inhibition is 15.9% (inactive).

For the molecule `O=S(=O)(c1cccs1)N1CCN(Cc2ccccc2)CC1`, the inhibition was 98.1% (active).

Regarding `COC(=O)c1ccc(CSc2nc3cc(Cl)ccc3o2)cc1`, the inhibition was -5.7% (inactive).

For `CCOc1ccc(Cn2c(SCCCCC#N)nc3c2c(=O)n(C)c(=O)n3C)cc1OCC`, the inhibition was 20.4% (inactive).

Take `CCc1c(C)sc(NC(=O)OC)c1C(=O)N1CCOCC1`: the inhibition was -0.7% (inactive).

Turning to `COc1ccc(CCNC(=O)CCn2c(=O)oc3ccccc32)cc1OC`, the inhibition was 1.4% (inactive).

For the molecule `C=CCOc1cccc(CNn2cn[nH]c2=S)c1`, the inhibition is 33.9% (inactive).

On to `COc1ccc(C(=O)CSc2nnc(COc3ccccc3)n2Cc2ccco2)cc1`, for which the inhibition was 35% (inactive).

For `Cc1c(Br)c([N+](=O)[O-])nn1C(C)C(=O)Nc1nccs1` (configuration not stated), the inhibition is 37.1% (inactive).

In the case of `Cc1ccc2c(c1)C(O)(CC(=O)c1cccnc1)C(=O)N2` (configuration not stated), the inhibition is 10.2% (inactive).

With `CC(=O)NNc1cc(=O)c2c(=O)n(C)c(=O)n(C)c2[nH]1`, the inhibition is -1.8% (inactive).

Consider `COc1ccc(OCC(=O)NNC(=O)c2ccc(-c3ccccc3)cc2)cc1`, for which the inhibition was -6% (inactive).

As to `CCCC(=O)Nc1nnc(CC(=O)OCC)s1`, the inhibition was -0.3% (inactive).

For the molecule `Cc1cc(C)c2nc(SCCC#N)nc(C)c2c1`, the inhibition was 53.5% (active).

Consider `CC(=NCc1ccco1)C1=C(O)c2ccccc2C1=O`, for which the inhibition is 81.8% (active).

As to `CC1(C)CC(CCC(=O)Nc2ccccc2Cl)C(=O)O1` (configuration not stated), the inhibition is 1.2% (inactive).

On to `COC(=O)c1ccc(NC(=O)CSc2nnc(CNc3ccc(OC)cc3)n2C)cc1`, for which the inhibition was 29.7% (inactive).

Consider `O=C(Cn1nnc(-c2ccccc2)n1)NCc1ccccc1`, for which the inhibition is 45.4% (inactive).

Consider `Cc1cc([N+](=O)[O-])c(-c2ccc(/C=N/n3cnnc3)o2)cc1Cl`, for which the inhibition is 63.7% (active).

On to `COc1cccc(N=c2oc3c(C)ncc(CO)c3cc2C(N)=O)c1`, for which the inhibition is 21.1% (inactive).

With `Cc1cccn2c(=O)c3cc(C(=O)N4COCC4(C)C)n(C)c3nc12`, the inhibition was 0.5% (inactive).

With `Cc1cc(C(=O)O)c(S(C)(=O)=O)s1`, the inhibition is -6.4% (inactive).

With `CCCC(=O)N(CCc1ccccc1)Cc1nc2ccccc2c(=O)[nH]1`, the inhibition is 53.5% (active).

Consider `Cc1ccc(S(=O)(=O)N/N=C\c2cc3c(cc2[N+](=O)[O-])OCO3)cc1`, for which the inhibition is -11% (inactive).

Regarding `CC(C)NC(=O)CCCn1c(=S)[nH]c2cc3c(cc2c1=O)OCO3`, the inhibition was -9.6% (inactive).

Turning to `CC(C(=O)Nc1ccc(F)c(F)c1F)N1CCCCCC1` (configuration not stated), the inhibition is 64.6% (active).

As to `CCCC(CCC(=O)OC)(C(=O)OCC)c1csc(N)n1` (configuration not stated), the inhibition was 73.6% (active).

On to `CC(C)(C)c1cc2cccnc2n1Cc1cccc(F)c1`, for which the inhibition was 14.8% (inactive).

Consider `CSC1=N/C(=C\c2ccc3c(c2)OCO3)C(=O)S1`, for which the inhibition is 0.4% (inactive).

Regarding `Cc1cccc(N2CCN(S(=O)(=O)c3ccc4[nH]c(=O)c(=O)[nH]c4c3)CC2C)c1` (configuration not stated), the inhibition is 19.7% (inactive).

On to `Cc1nc2ccccc2cc1OCc1ccc(F)cc1`, for which the inhibition is 17.6% (inactive).

Consider `O=C(Nc1ccccc1F)c1cc(S(=O)(=O)N2CCCCC2)cs1`, for which the inhibition is 62% (active).

For the molecule `Cn1c(=O)c2c(nc(SCCNS(=O)(=O)c3ccccc3)n2C)n(C)c1=O`, the inhibition was 73.3% (active).

In the case of `COc1nc(-c2ccc(Cl)cc2)ccc1-c1noc(-c2cccs2)n1`, the inhibition was 7% (inactive).

`CCCNC(=O)CN(Cc1ccccc1F)S(=O)(=O)c1ccc(C)cc1`: the inhibition is 64.4% (active).

Regarding `COc1ccc(N2C(=O)C3CCCN3C2c2cccc(OC)c2)cc1` (configuration not stated), the inhibition is 30.1% (inactive).

With `CCC(CC)C(=O)Nc1cccc(C(=O)N2CCCC2)c1`, the inhibition is 15.4% (inactive).

On to `CC(C)(C)NS(=O)(=O)c1ccc(NC(=O)NC2CCCCC2)cc1`, for which the inhibition was 8% (inactive).

In the case of `CCSC1(SCC)N=C(N)C2(C#N)C(c3ccccc3)NC(C)=CC12C#N` (configuration not stated), the inhibition is 16.1% (inactive).

On to `O=C(Nc1ccc(Br)c2cccnc12)c1ccc(Cn2cc([N+](=O)[O-])cn2)o1`, for which the inhibition was 20.2% (inactive).

As for `Cc1ccc(S(=O)(=O)N2CC(=O)Nc3ccccc32)cc1C`, the inhibition is 60.4% (active).

With `O=C(Nc1ccccc1)c1cccnc1Nc1ccccc1`, the inhibition was 2.2% (inactive).

With `CC(C)c1nc2oc3c(N4CCN(C)CC4)ncnc3c2c2c1CCC2`, the inhibition was 22.2% (inactive).

Consider `CCCCOCCCNC(=O)c1ccccc1OCC`, for which the inhibition was 48.3% (inactive).

`CCCc1[nH]nc2c1C(c1ccc(OC(=O)c3ccco3)cc1)C(C#N)=C(N)O2` (configuration not stated): the inhibition is 43.8% (inactive).

Take `CC(C)(C)C(=O)CCN1C(=O)C2(OCCO2)c2ccccc21`: the inhibition was 30% (inactive).

In the case of `c1ccc(-n2ncc3c2ncn2c(C4CCCCC4)nnc32)cc1`, the inhibition was -4.4% (inactive).

For `COc1cc2c(cc1OC)C(c1ccc(C)o1)CC(=O)N2` (configuration not stated), the inhibition is -11% (inactive).

On to `CC1Cc2ccccc2N1CC(=O)Nc1ccc2c(c1)OC(F)(F)O2` (configuration not stated), for which the inhibition is 97.3% (active).

On to `c1cc(-n2cnnn2)ccc1NC1=NCCC1`, for which the inhibition is -15.7% (inactive).

In the case of `O=C(Nc1ccccc1)c1ccc2nsnc2c1`, the inhibition was 18.4% (inactive).

Consider `COCCCNC(=O)c1ccc2c(c1)ncn2-c1ccccc1OC`, for which the inhibition was 1.5% (inactive).

As to `NC(=O)C1CC=CCC1C(=O)OCC(Cl)=C(Cl)Cl` (configuration not stated), the inhibition was 22% (inactive).

As for `Cc1cnc(NC(=O)CSc2c(Cl)cccc2Cl)s1`, the inhibition is -7.1% (inactive).

Consider `Cc1cnc(NC(=O)CSc2nnc(-c3ccc(Cl)cc3Cl)n2N)s1`, for which the inhibition is 23.2% (inactive).

For `COc1cc(-c2nc(-c3ccncc3)no2)cc(OC)c1OC`, the inhibition is 83.6% (active).

For `CC(N)C12CC3CC(CC(O)(C3)C1)C2` (configuration not stated), the inhibition was 6.1% (inactive).

In the case of `COc1ccc(N2CCN(C(=O)CSc3nc4cc(OC)c(OC)cc4cc3C#N)CC2)cc1`, the inhibition is 37.5% (inactive).

As to `CN(c1ccc(C(=O)NCc2ccccn2)cc1)S(C)(=O)=O`, the inhibition was 14.5% (inactive).

Regarding `COc1cc(C(=O)Nc2nccs2)cc(OC)c1OC`, the inhibition is 17.9% (inactive).

In the case of `COC(=O)[C@H](Cc1ccccc1)NC(=O)N1CC(C)OC(C)C1` (some centres not stated), the inhibition was 8.3% (inactive).

Turning to `CC(CC(=O)Nc1cc(C(F)(F)F)ccc1Cl)c1ccccc1` (configuration not stated), the inhibition was 61% (active).

With `Cc1ccc(SCC(=O)c2cc(C)c(OC(=S)N(C)C)c(C)c2)cc1`, the inhibition is 66.7% (active).

As for `Cc1cc(C)c2cc(CN(Cc3cccs3)Cc3nnnn3CC3CCCO3)c(=O)[nH]c2c1` (configuration not stated), the inhibition is 84.5% (active).

On to `CCc1cccc2c(C=C(C#N)C#N)cn(CC(=O)N3CCCCC3)c12`, for which the inhibition is -0.7% (inactive).

Turning to `CCOC(=O)CSc1nncc2ccc(OC)c(OC)c12`, the inhibition was 11.3% (inactive).

For the molecule `CCCc1[nH]nc2c1C(c1ccc(Br)s1)C(C#N)=C(N)O2` (configuration not stated), the inhibition is 34.4% (inactive).

`COc1cc(Br)cc(/C=N/c2ncn[nH]2)c1O`: the inhibition was 0.3% (inactive).

With `Cc1cc(C(=O)Nc2c(C)nn(Cc3ccccc3)c2C)on1`, the inhibition is 11.7% (inactive).

For `CN(NC(=O)c1ccccc1)c1nc2ccccc2nc1C(F)(F)F`, the inhibition was 35.4% (inactive).

Regarding `COC(=O)c1cc(Cl)c(NC(=O)c2ccco2)cc1OC`, the inhibition was 9.4% (inactive).

In the case of `Cc1ccc(Oc2nc3ccccc3n3c(C)nnc23)cc1`, the inhibition was -14.5% (inactive).

On to `O=C1N=C(N2CCCC2)S/C1=C\c1cccc(Br)c1`, for which the inhibition was 58.2% (active).

With `N=C(N)SCc1cccc2ccccc12`, the inhibition is -3.6% (inactive).
